According to PubChem BioAssay (NCATS):
Unmarked numbers belong to inactive results. The call rests on the fitted dose curve; in most records, active means well fitted curve in the direction sought with a large enough effect; inactive means no such curve, though single readings can be large or run the other way.

Assay: qHTS for small molecule inhibitors of Yes1 kinase: Counter Assay (AID 686950);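 further: no kinase present so only ADP-Glo detection of a fixed ADP amount is tested; luminescence from ADP-Glo reporting ADP in a fixed ATP and ADP mixture; 0% = DMSO wells with ATP plus ADP and -100% = ATP-only wells without ADP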
Conditions: series mostly up to 76.9 µM; activity change, negative = inhibition: at the top concentration
Summary of the method: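 ADP-Glo luminescence read after a 60 min room-temperature incubation of compound with an ATP/ADP mix (0.08 mM/0.02 mM) and no kinase, following a 20 min compound preincubation. Signal scaled between ATP+ADP (max) and 0.1 mM ATP-only (min) wells; Tris pH 7.5, Mg2+, DTT.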

Row | Structure (SMILES) | activity change, negative = inhibition [%]
1 | CN(C)c1ccc2[nH]c(O)c(C=Nc3ccc(S(N)(=O)=O)cc3)c2c1 | 0.337
2 | O=C(Nc1n[nH]c2nc(-c3ccco3)c(Br)cc12)C1CC1 | -4.51
3 | CCN(CC)Cc1ccc(Nc2nccc(-c3cnn4ncccc34)n2)cc1 | -0.239
4 | NC(=O)Cc1ccccc1Oc1nccc(-c2c(-c3ccc(F)cc3)ncn2C2CCNCC2)n1 | -2.74
5 | Fc1ccc(-c2ncn(C3CCNCC3)c2-c2ccnc(Oc3ccc(Oc4ccccc4)cc3)n2)cc1 | 1.55
6 | CCn1c(-c2nonc2N)nc2cncc(C(=O)NCCNC)c21 | -0.699
7 | NS(=O)(=O)c1ccc(N=Nc2c(O)[nH]c3ccc(C(=O)NCCc4cnc[nH]4)cc23)cc1 | 7.42
8 | CN(C)CCCn1c(-c2nonc2N)nc2cnccc21 | -0.0764
9 | CCn1c(-c2nonc2N)nc2cncc(C(=O)N3CCNCC3)c21 | -3.7
10 | CCn1c(-c2nonc2N)nc2c(C#CC(C)(C)O)ncc(OCC3CCNCC3)c21 | 2.62
11 | O=C1NC(=O)C(c2ccccc2Cl)=C1Nc1cccc(O)c1 | -4.83
12 | CC(=O)Nc1cccc(C#Cc2cncnc2Nc2ccc(OCc3cccc(F)c3)c(Cl)c2)c1 | 3.72
13 | O=C(Nc1ccc(Oc2ccc3nc(NC(=O)c4ccco4)[nH]c3c2)cc1)Nc1cc(C(F)(F)F)ccc1F | 5.02
14 | CNC(=O)c1ncccc1Nc1nc(Nc2cc3c(cc2OC)CCCN3C(=O)CN(C)C)nc2[nH]ccc12 | 1.81
15 | CNC(=O)c1cncc(C=Cc2c(C)cccc2C)c1 | 5.29
16 | CS(=O)(=O)CCN(CC#N)Cc1ccc(-c2ccc3ncnc(Nc4ccc(OCc5cccc(F)c5)c(Cl)c4)c3c2)o1 | 1.43
17 | Oc1[nH]c2ccccc2c1C=Nc1ccc(-n2cncn2)cc1 | -0.552
18 | COc1cccc(-n2ncc3c(NN=Cc4ccc(S(C)(=O)=O)cc4)ncnc32)c1 | -2
19 | Clc1ccc(-c2nn3ncccc3c2-c2ccnc(Nc3ccccc3)n2)cc1 | -0.964
20 | Cc1cc(O)cc(C)c1C=Cc1cncc(C(=O)N(C)C)c1 | 3.19
21 | COC(=O)Nc1nc2ccc(Oc3ccc(NC(=O)Nc4cccc(Br)c4)cc3)cc2[nH]1 | 3.28
22 | Nc1ncc(-c2cccc(S(N)(=O)=O)c2)c2scc(-c3ccc(F)c(Cl)c3)c12 | 4.98
23 | Cc1ccc(O)cc1Nc1ccnc2cc(-c3ccccn3)ccc12 | 5.35
24 | COc1cc(Nc2ncc3c(C)nc(-c4cccc(Oc5ccccc5)c4)n3n2)cc(OC)c1OC | 2.47
